PubChem BioAssay (NCI)
About 79,000 compounds went through this panel and 15% of them were active in at least one assay; those are over-represented in the sample as a whole. Unmarked numbers belong to inactive results. Activity calls are given as the source filed them. Rule as the data show it: active = growth inhibition above about 70%; inactive = the rest.

How the values were obtained:
[1] = NCI Yeast Anticancer Drug Screen. Data for the rad52 strain (AID 147);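 also: 0% = growth of vehicle-treated control cultures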; conditions: S. cerevisiae rad52 mutant growth inhibition, active compounds read high
Method in brief: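 Vehicle-treated cultures served as the reference for growth inhibition of compound-exposed yeast bearing a DNA repair mutation.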

[2] = NCI Yeast Anticancer Drug Screen. Data for the wt1 strain (AID 149);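 also: 0% = growth of vehicle-treated wt1 cultures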; conditions: S. cerevisiae wt1 strain (SPY 50644) growth inhibition, active compounds read high
Method in brief: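 Growth inhibition read against vehicle controls after compound exposure of the wt1 yeast strain.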

[3] = NCI Yeast Anticancer Drug Screen. Data for the rad50EPP+ strain (AID 151);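 also: 0% = growth of vehicle-treated control cultures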; conditions: S. cerevisiae rad50 mutant strain, active compounds read high
Method in brief: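 In this screen, rad50EPP+ yeast were exposed to compounds. Growth inhibition was scored against vehicle-treated controls.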

[4] = NCI Yeast Anticancer Drug Screen. Data for the rad50 strain (AID 155);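 also: 0% = growth of vehicle-only cultures of the same strain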; conditions: S. cerevisiae rad50 strain growth inhibition, active compounds read high
Method in brief: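 Readout: growth inhibition relative to vehicle-treated cultures. Compound exposure was carried out in a genetically defined yeast strain deficient in DNA damage repair.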

[5] = NCI Yeast Anticancer Drug Screen. Data for the mec2-1 strain (AID 157); conditions: S. cerevisiae mec2-1 strain, active compounds read high
Method in brief: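 Vehicle-treated cultures served as reference for growth inhibition of compound-exposed mec2-1 yeast.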

[6] = NCI Yeast Anticancer Drug Screen. Data for the rad14 strain (AID 159);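 also: 0% = growth of vehicle-treated control cultures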; conditions: S. cerevisiae rad14 strain growth inhibition, active compounds read high
Method in brief: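 Growth inhibition vs vehicle controls; genetically altered yeast strain (DNA damage repair defect) treated with test compounds.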

[7] = NCI Yeast Anticancer Drug Screen. Data for the sgs1 mgt1 strain (AID 161);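 also: 0% = growth of cultures given vehicle only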; conditions: S. cerevisiae sgs1 mgt1 strain, active compounds read high
Method in brief: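 Genetically altered yeast, compound exposure, growth inhibition relative to vehicle.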

[8] = NCI Yeast Anticancer Drug Screen. Data for the CLN2oe strain (AID 163);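 also: 0% = growth of vehicle-only control cultures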; conditions: S. cerevisiae CLN2oe strain, active compounds read high
Method in brief: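 Inhibition relative to vehicle-treated yeast is reported. Cells: strain with genetic alteration in cell-cycle control, grown with compound.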

[9] = NCI Yeast Anticancer Drug Screen. Data for the bub3 strain (AID 167); conditions: S. cerevisiae bub3 mutant strain, active compounds read high
Method in brief: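 Readout: yeast growth inhibition, expressed relative to vehicle-only wells. The test organism is a mutant strain from a panel with lesions in DNA repair or checkpoint genes.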

[10] = NCI Yeast Anticancer Drug Screen. Data for the wt2 strain (AID 169);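 also: 0% = growth of vehicle-treated yeast cultures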; conditions: S. cerevisiae wt2 strain growth inhibition, active compounds read high
Method in brief: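 Inhibition of yeast growth was determined after compound treatment, normalised to controls receiving only vehicle.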

[11] = NCI Yeast Anticancer Drug Screen. Data for the mlh1 strain (AID 171);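 also: 0% = growth of vehicle-treated control cultures of the same strain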; conditions: S. cerevisiae mlh1 strain growth inhibition, active compounds read high
Method in brief: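 Vehicle-normalised growth inhibition of a repair- or checkpoint-altered yeast strain following compound treatment.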

[12] = NCI Yeast Anticancer Drug Screen. Data for the sgs1 strain (AID 173);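 also: 0% = growth of vehicle-only control cultures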; conditions: S. cerevisiae sgs1 mutant, active compounds read high
Method in brief: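 Screen format: yeast with repair or checkpoint alterations, compound exposure, growth read relative to vehicle.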

[13] = NCI Yeast Anticancer Drug Screen. Data for the mlh1 rad18 strain (AID 175); conditions: S. cerevisiae mlh1 rad18 strain growth inhibition, active compounds read high
Method in brief: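 Vehicle-treated cultures served as the reference for growth inhibition in a yeast strain carrying DNA damage repair alterations exposed to each compound.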

[14] = NCI Yeast Anticancer Drug Screen. Data for the rad18 strain (AID 177); conditions: S. cerevisiae rad18 mutant growth inhibition, active compounds read high
Method in brief: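 Test articles were incubated with altered yeast defective in DNA damage repair. Results are given as inhibition of growth versus vehicle.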

[15] = at 5.0 µM (retest, dose inferred, filed as 0.5)
[16] = at 50.0 µM (retest, dose inferred, filed as 5.0)

## BrCc1ccccc1C(c1ccccc1)c1ccccc1
[1]; at 1.2 µM
  growth inhibition: 9%
[1]; at 3.7 µM
  growth inhibition: 79% (active)
[1]; at 11.0 µM
  growth inhibition: 96% (active)
[1]; at 33.0 µM
  growth inhibition: 96% (active)
[1]; at 100.0 µM
  growth inhibition: 94% (active)
[2]; at 1.2 µM
  growth inhibition: -2%
[2]; at 3.7 µM
  growth inhibition: 34%
[2]; at 11.0 µM
  growth inhibition: 96% (active)
[2]; at 33.0 µM
  growth inhibition: 97% (active)
[2]; at 100.0 µM
  growth inhibition: 95% (active)
[3]; at 1.2 µM
  growth inhibition: 1%
[3]; at 3.7 µM
  growth inhibition: 6%
[3]; at 11.0 µM
  growth inhibition: 8%
[3]; at 33.0 µM
  growth inhibition: 9%
[3]; at 100.0 µM
  growth inhibition: 15%
[4]; at 1.2 µM
  growth inhibition: 8%
[4]; at 3.7 µM
  growth inhibition: 85% (active)
[4]; [15]
  growth inhibition: 12%
[4]; at 11.0 µM
  growth inhibition: 97% (active)
[4]; at 33.0 µM
  growth inhibition: 96% (active)
[4]; [16]
  growth inhibition: 96% (active)
[4]; at 50.0 µM
  growth inhibition: 98.1% (active)
[4]; at 100.0 µM
  growth inhibition: 93% (active)
[5]; at 1.2 µM
  growth inhibition: 4%
[5]; at 3.7 µM
  growth inhibition: 42%
[5]; [15]
  growth inhibition: 21%
[5]; at 11.0 µM
  growth inhibition: 95% (active)
[5]; at 33.0 µM
  growth inhibition: 96% (active)
[5]; [16]
  growth inhibition: 98% (active)
[5]; at 50.0 µM
  growth inhibition: 98.2% (active)
[5]; at 100.0 µM
  growth inhibition: 96% (active)
[6]; at 1.2 µM
  growth inhibition: 3%
[6]; at 3.7 µM
  growth inhibition: 64%
[6]; at 11.0 µM
  growth inhibition: 96% (active)
[6]; at 33.0 µM
  growth inhibition: 97% (active)
[6]; at 100.0 µM
  growth inhibition: 95% (active)
[7]; [15]
  growth inhibition: 58%
[7]; [16]
  growth inhibition: 98% (active)
[7]; at 50.0 µM
  growth inhibition: 97.9% (active)
[8]; at 1.2 µM
  growth inhibition: 8%
[8]; at 3.7 µM
  growth inhibition: 64%
[8]; at 11.0 µM
  growth inhibition: 97% (active)
[8]; at 33.0 µM
  growth inhibition: 97% (active)
[8]; at 100.0 µM
  growth inhibition: 96% (active)
[9]; at 1.2 µM
  growth inhibition: 4%
[9]; at 3.7 µM
  growth inhibition: 56%
[9]; [15]
  growth inhibition: 24%
[9]; at 11.0 µM
  growth inhibition: 96% (active)
[9]; at 33.0 µM
  growth inhibition: 97% (active)
[9]; [16]
  growth inhibition: 97% (active)
[9]; at 50.0 µM
  growth inhibition: 97.3% (active)
[9]; at 100.0 µM
  growth inhibition: 94% (active)
[10]; at 1.2 µM
  growth inhibition: -1%
[10]; at 3.7 µM
  growth inhibition: 62%
[10]; at 11.0 µM
  growth inhibition: 97% (active)
[10]; at 33.0 µM
  growth inhibition: 96% (active)
[10]; at 100.0 µM
  growth inhibition: 95% (active)
[11]; at 1.2 µM
  growth inhibition: 10%
[11]; at 3.7 µM
  growth inhibition: 68%
[11]; at 11.0 µM
  growth inhibition: 97% (active)
[11]; at 33.0 µM
  growth inhibition: 97% (active)
[11]; at 100.0 µM
  growth inhibition: 96% (active)
[12]; at 1.2 µM
  growth inhibition: 9%
[12]; at 3.7 µM
  growth inhibition: 84% (active)
[12]; at 11.0 µM
  growth inhibition: 97% (active)
[12]; at 33.0 µM
  growth inhibition: 97% (active)
[12]; at 100.0 µM
  growth inhibition: 96% (active)
[13]; [15]
  growth inhibition: 82% (active)
[13]; [16]
  growth inhibition: 97% (active)
[13]; at 50.0 µM
  growth inhibition: 98.3% (active)
[14]; at 1.2 µM
  growth inhibition: 25%
[14]; at 3.7 µM
  growth inhibition: 89% (active)
[14]; at 11.0 µM
  growth inhibition: 96% (active)
[14]; at 33.0 µM
  growth inhibition: 97% (active)
[14]; at 100.0 µM
  growth inhibition: 96% (active)
